Screening data from PubChem BioAssay.
ATXN2 expr inh: Primary qHTS for Inhibitors of ATXN expression; Potency, µM (highest dose often 57 µM), hits mostly inhibitors; 360,000 compounds, 0.72% hits; HEK-293 ATXN2-luciferase reporter, luminescence, 24 h; note: nearly all actives have a fitted effect of over 55% in size
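qHTS (up to 57 uM final) was run with 24 h compound exposure of reporter cells at 37 °C. Each well was multiplexed: SteadyGlo luminescence measured ATXN2-luciferase expression after a fluorogenic Gly-Phe-AFC viability readout (25 uM final).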
HT1080NT lethal: qHTS for induction of synthetic lethality in tumor cells producing 2HG: qHTS for the HT-1080-NT fibrosarcoma cell line; HT-1080-NT fibrosarcoma viability, CellTiter-Glo ATP luminescence, 48 h; AID 686970, 2013; 360,000 compounds, 1.6% hits; Potency, µM (doses to about 46.1 µM), most hits filed as cytotoxic;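 note: NT is the 2HG producing partner of a matched IDH1 knockdown line; nearly all actives have a fitted effect of over 55% in size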
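A 48-hour cytotoxicity screen used HT-1080-NT cells plated 2 hours before compound delivery. ATP-based CellTiter-Glo luminescence measured viability, normalized to DMSO and no-cell controls.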
HepG2 tox-1: qHTS for Inhibitors of TGF-b: Cytotox Counterscreen; HepG2 CAGA-GFP viability, ATP luminescence, 18 h; Potency, µM (doses to about 46.1 µM), actives largely listed as cytotoxic; 410,000 compounds, 0.76% hits; AID 588856, 2011
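HepG2 CAGA-GFP cells (1000/well, DMEM with 1% FBS) received compound, then TGF-beta at 500 pg/mL final, and were incubated 18 hours at 37 degrees C. Viability was read by CellTiter-Glo luminescence. Media-only wells were set as complete cell-killing and DMSO as no toxicity.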
HT1080 IDH1KD tx: qHTS for induction of synthetic lethality in tumor cells producing 2HG: qHTS for the HT-1080-IDH1KD cell line; HT-1080 IDH1 knockdown viability, ATP luminescence, 48 h; Potency, µM (top dose mostly 46.1 µM), actives largely listed as cytotoxic; 360,000 compounds, 2% hits; AID 686971, 2013
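After a 2 h attachment period, IDH1KD HT-1080 cells took pin-transferred compound for 48 h at 37 °C; ATP-based luminescence after 10 min room-temperature reagent incubation reported viability.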
S2 tox: Viability Counterscreen for Primary qHTS for Inhibitors of ATXN expression; S2 cells (HEK-293 line with an ATXN2-luciferase reporter) viability, CellTiter-Fluor protease fluorescence, 24 h; Potency, µM (titrated, usually from 56.7 µM), hits mostly cytotoxic; 400,000 compounds, 0.49% hits; note: nearly all actives have a fitted effect of over 40% in size
TGFb inhibitor: qHTS for Inhibitors of TGF-b; HepG2 CAGA-GFP TGF-b/SMAD3 reporter, GFP fluorescence, 18 h; TGF-beta stimulated, 500 pg/mL final; Potency, µM (highest dose often 46.1 µM), most hits filed as inhibitors; 410,000 compounds, 1.2% hits; AID 588855, 2011; note: nearly all actives have a fitted effect of over 65% in size
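Using HEPG2 CAGA-GFP reporter cells at 1000 cells/well, we pinned test compounds, stimulated with recombinant TGF-beta (500 pg/mL final) and measured total well GFP after 18 h.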
TGFb CAGA inh: qHTS for Inhibitors of TGF-b: Confirmation of Cherry Picks; shares compounds with TGFb inhibitor; HepG2 CAGA-GFP TGF-b reporter, GFP fluorescence, 18 h; cells stimulated with TGF-beta, 500 pg/mL; 1,600 compounds, 63% hits; Potency, µM (highest dose often 46.1 µM), actives largely listed as inhibitors; note: nearly all actives have a fitted effect of over 65% in size
HepG2 tox-2: qHTS for Inhibitors of TGF-b: Cytotox Counterscreen for Cherry Picks | shares compounds with TGFb inhibitor | HepG2 CAGA-GFP viability, ATP luminescence, 18 h; cells stimulated with TGF-beta, 500 pg/mL | Potency, µM (top dose mostly 46.1 µM), actives largely listed as inhibitors | 1,600 compounds, 27% hits | AID 720535, 2013; note: nearly all actives have a fitted effect of over 70% in size
CCL64 TGFb inh: qHTS for Inhibitors of TGF-b: CCL64 Cells Orthogonal Assay for Cherry Picks; 1,600 compounds, 41% hits; CCL64 CAGA-GFP reporter, TGF-b stimulated, GFP fluorescence, 18 h; shares compounds with TGFb inhibitor; Potency, µM (series often up to 46.1 µM), actives largely listed as inhibitors; note: nearly all actives have a fitted effect of over 65% in size
COP TGFb inh: qHTS for Inhibitors of TGF-b: Hit Validation in HepG2 Cells using COP promoter | AID 720537, 2013 | Potency, µM (series often up to 46.1 µM), usual class: inhibitors | HepG2 COP-GFP TGF-b reporter, GFP fluorescence, 18 h; cells stimulated by added recombinant TGF-beta | shares compounds with TGFb inhibitor | 1,600 compounds, 3% hits; note: nearly all actives have a fitted effect of over 70% in size
Of the large screens only hits and unclear results are named; the others gave an inactive call (follow-up assays come after a bar, where shown). Rows were chosen to be rich in hits. Some 3.8% of all compounds tested hit in one or more screens of this group. Calls come from the whole dose curve; as a rule, active = well fitted curve in the direction sought with a large enough effect; inconclusive = small, poorly fitted or top-dose-only effect, or another doubt; inactive = no such curve, though single readings can be large; an effect the other way counts as inactive or inconclusive.

COc1cccc(NC(=O)C(NCCC(C)C)c2ccccc2)c1 (configuration not stated)	TGFb inhibitor 13µM | TGFb CAGA inh inconclusive | HepG2 tox-2 inactive | CCL64 TGFb inh inactive | COP TGFb inh inactive
COc1cccc(NC(=O)C(NCC2CCCCC2)c2ccccc2)c1 (configuration not stated)	none
COc1cccc(S(=O)(=O)NCc2ccc(C(=O)Nc3ccc(Cl)c(Cl)c3)cc2)c1	TGFb inhibitor inconclusive
CCn1c(SCC(=O)Nc2c(C)cccc2C)nnc1-c1nonc1NC(C)=O	none (no result: HT1080NT lethal, HT1080 IDH1KD tx)
COc1ccc(/C(C)=N/Nc2nncc3ccccc23)cc1	TGFb inhibitor inconclusive
O=c1c2ccccc2c(=O)n(Cc2ccccc2)n1Cc1ccccc1	TGFb inhibitor 11µM | TGFb CAGA inh inconclusive | HepG2 tox-2 inactive | CCL64 TGFb inh 18µM | COP TGFb inh inconclusive
Cc1cccc2cc(CN(C(=O)c3ccc(N4CCCCC4)cc3)C3CC3)c(N3CCC(O)CC3)nc12	none (no result: ATXN2 expr inh, HT1080NT lethal, HepG2 tox-1, HT1080 IDH1KD tx, TGFb inhibitor)
COc1ccc(C(=O)C(CN2CCOCC2)c2ccccc2)cc1F (configuration not stated)	ATXN2 expr inh inconclusive, HT1080NT lethal inconclusive, HT1080 IDH1KD tx 12µM, S2 tox inconclusive, TGFb inhibitor 4µM | TGFb CAGA inh inconclusive | HepG2 tox-2 15µM | CCL64 TGFb inh 7.3µM | COP TGFb inh inactive
OC[C@H]1O[C@@H](n2cnc3c(=S)nc[nH]c32)[C@H](O)[C@@H]1O	S2 tox inconclusive (no result: HT1080NT lethal, HepG2 tox-1, HT1080 IDH1KD tx, TGFb inhibitor)
CCOc1ccc(NC(=O)c2c(NC(=O)c3ccccc3Br)sc3c2CCC(C)C3)cc1 (configuration not stated)	none (no result: ATXN2 expr inh, HT1080NT lethal, HT1080 IDH1KD tx, S2 tox)
CCNC(=O)Nc1ccc(Oc2ncnc(N)c2C=NOC)cc1Cl	none (no result: HT1080NT lethal, HepG2 tox-1, HT1080 IDH1KD tx, S2 tox, TGFb inhibitor)
O=C1Nc2ccccc2N=C(c2ccc3c(c2)OCO3)C1N(C(=O)c1ccc2ccccc2c1)C1CC1 (configuration not stated)	HT1080NT lethal inconclusive, HT1080 IDH1KD tx inconclusive, S2 tox inconclusive, TGFb inhibitor 13µM | TGFb CAGA inh 23µM | HepG2 tox-2 inconclusive | CCL64 TGFb inh 16µM | COP TGFb inh inactive
O=C(CSc1nnc(COc2cccc3cccnc23)o1)N1CCc2ccccc21	HT1080NT lethal 2.2µM, HT1080 IDH1KD tx 1.3µM, TGFb inhibitor inconclusive | TGFb CAGA inh inconclusive | HepG2 tox-2 inconclusive | CCL64 TGFb inh inactive | COP TGFb inh inactive
COCCn1c(SCc2nc3scc(-c4ccc(Cl)cc4)c3c(=O)[nH]2)nnc1-c1cccc(C)c1	S2 tox inconclusive, TGFb inhibitor 10µM | TGFb CAGA inh 13µM | HepG2 tox-2 inconclusive | CCL64 TGFb inh inconclusive | COP TGFb inh inactive
Cc1cccc(O)c1C	HT1080 IDH1KD tx inconclusive
c1ccc(Sc2ncnc3ccccc23)cc1	HT1080 IDH1KD tx inconclusive, TGFb inhibitor 10µM | TGFb CAGA inh 10µM | HepG2 tox-2 inconclusive | CCL64 TGFb inh inconclusive | COP TGFb inh inactive
O=C(CCCn1c(=O)c2ccccc2n(Cc2ccccc2)c1=O)NCc1ccco1	HT1080NT lethal inconclusive, HT1080 IDH1KD tx inconclusive
CCc1ccccc1NC(=S)/N=C(\N)Nc1nc(C)c2cc(C)ccc2n1	S2 tox inconclusive, TGFb inhibitor inconclusive | TGFb CAGA inh 4.1µM | HepG2 tox-2 inactive | CCL64 TGFb inh inconclusive | COP TGFb inh inactive
COc1ccc(Nc2nccc(-c3cccc(N)c3)n2)cc1	HT1080NT lethal inconclusive, HT1080 IDH1KD tx inconclusive, S2 tox inconclusive, TGFb inhibitor 10µM | TGFb CAGA inh 8.2µM | HepG2 tox-2 5.8µM | CCL64 TGFb inh 8.2µM | COP TGFb inh inactive
COc1cccc(C(=O)Nc2cccc(-c3nc4ncccn4c3C)c2)c1	none (no result: ATXN2 expr inh, HT1080NT lethal, HT1080 IDH1KD tx, S2 tox)
CC(C)N1CCc2c(sc(NC(=O)c3ccco3)c2C(N)=O)C1	none
Nc1c2ccccc2nc2ccccc12	ATXN2 expr inh 5µM, HT1080NT lethal 23µM, HT1080 IDH1KD tx 13µM, TGFb inhibitor 7.9µM (no result: S2 tox) | TGFb CAGA inh 9.2µM | HepG2 tox-2 12µM | CCL64 TGFb inh 13µM | COP TGFb inh inactive
O=S(=O)(c1ccc(Cl)cc1)N1CCC(c2ccncc2)CC1	none (no result: ATXN2 expr inh, HT1080NT lethal, HT1080 IDH1KD tx, S2 tox)
C[C@]12c3[nH]c4cc(-c5ccco5)ccc4c3CCN1C(=O)[C@@H](CC(=O)NCCc1ccccn1)C[C@@H]2C(=O)N1CCCCC1	TGFb inhibitor inconclusive | TGFb CAGA inh inconclusive | HepG2 tox-2 inactive | CCL64 TGFb inh inactive | COP TGFb inh inactive
